Reference: PubChem BioAssay (Tox21)
Records with an inconclusive call do not appear. Calls of active or inactive are those of the source. Unless noted, calls come from the whole dose curve; as a rule, active = well fitted curve in the direction sought with a large enough effect in the repeat runs; inconclusive = weak or mixed curves; inactive = no such curve, though single readings can be large; an effect the other way counts as inactive or inconclusive.

Key:
[1] = qHTS assay for small molecule agonists of the p53 signaling pathway (AID 651631; calls by dose curve; note: nearly all actives have a fitted effect of over 15% in size; note: potency is the fitted concentration of half-maximal effect); settings: HCT-116 p53RE-bla reporter, beta-lactamase FRET ratio, 16 h; series mostly up to 73.3 µM
Summary of the method: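 HCT-116 p53RE-bla reporter line, 16 h compound treatment at 37 °C, then fluorescence after 2 h with B/G FRET substrate.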

[2] = qHTS assay for small molecule agonists of the p53 signaling pathway - cell viability (AID 651633; calls by dose curve; note: nearly all actives have a fitted effect of over 30% in size); settings: p53RE-bla HCT-116 viability, ATP luminescence, 16 h; series mostly up to 83.3 µM
Summary of the method: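 Viability counter-read: CellTiter-Glo luminescence (30 min, room temperature) in the same p53RE-bla plates. These plates had been exposed to compounds for 16 h at 37 C.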

[3] = qHTS assay for small molecules that induce genotoxicity in human embryonic kidney cells expressing luciferase-tagged ATAD5 - cell viability (AID 651634; calls by dose curve; note: nearly all actives have a fitted effect of over 25% in size); settings: HEK293T ATAD5-luc cells viability, CellTiter-Fluor, 15.5 h; series mostly up to 83.3 µM
Summary of the method: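 HEK293T cells expressing luciferase-tagged ATAD5 were exposed to compound or DMSO for 15.5 hr at 37C, 5% CO2. Viability was then read as live-cell protease activity by CellTiter-Fluor fluorescence after 30 min at 37C.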

[4] = qHTS assay for small molecule disruptors of the mitochondrial membrane potential - cell viability (AID 720634; calls by dose curve;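 note: human HepG2 liver cancer cells; nearly all actives have a fitted effect of over 20% in size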); settings: HepG2 viability, ATP luminescence (CellTiter-Glo), 1 h; series mostly up to 83.2 µM
Summary of the method: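 HepG2 cells seeded overnight at 37 C, then exposed to compound or DMSO for 1 hr at 37 C, 5% CO2. m-MPI dye added, then CellTiter-Glo for 30 min at room temperature; viability read as ATP luminescence.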

[5] = qHTS assay to test for compound auto fluorescence at 590 nm (red) in HepG2 cells (AID 720674); settings: HepG2 autofluorescence, red 540/590 nm, 1 h; series mostly up to 91.3 µM
Summary of the method: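 1 hr compound incubation on HepG2 cells, 37 C, 5% CO2; plate read ex 540 nm / em 590 nm; intensities reported as Rose Bengal sodium equivalents.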

[6] = qHTS assay to test for compound auto fluorescence at 535 nm (green) in HepG2 cells (AID 720675); settings: green autofluorescence 485/535 nm, 1 h; series mostly up to 91.3 µM
[7] = qHTS assay to test for compound auto fluorescence at 460 nm (blue) in HEK293 cells (AID 720678); settings: blue autofluorescence 405/460 nm; series mostly up to 91.3 µM
Summary of the method: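 HEK293 cells (2,000 per well, medium with 10% dialyzed FBS) attached for 4-5 hr at 37C, then received compound and stood overnight at 37C, 5% CO2. Blue fluorescence was read at Ex/Em 405/460 nm and expressed relative to triamterene.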

[8] = qHTS assay to test for compound auto fluorescence at 590 nm (red) in HEK293 cells (AID 720679); settings: red autofluorescence 540/590 nm; series mostly up to 91.3 µM
Summary of the method: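 HEK293 cells (2,000/well, medium with 10% dialyzed FBS) attached for 4-5 hr at 37C, received 23 nL compound and were incubated overnight at 37C, 5% CO2. Red fluorescence was then read at 540/590nm Ex/Em, referenced to Rose Bengal sodium.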

[9] = qHTS assay for small molecule disruptors of the mitochondrial membrane potential (AID 720635); settings: HepG2 mitochondrial membrane potential, Mito-MPS dye ratio; series mostly up to 83.2 µM; note: potency is the fitted concentration of half-maximal effect
Summary of the method: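 Mitochondrial membrane potential tracked with Mito-MPS dye, red aggregates (ex 540/em 590 nm) against green monomers (ex 490/em 535 nm). Compound treatment 1 hr at 37C, dye 30 min in HepG2.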

[10] = qHTS assay for small molecules that induce genotoxicity in human embryonic kidney cells expressing luciferase-tagged ATAD5 (AID 651632); settings: HEK293T ATAD5-luciferase induction, 16 h; series mostly up to 83.3 µM; note: nearly all actives have a fitted effect of over 15% in size
Summary of the method: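 HEK293T cells carrying a luciferase reporter tagged to ATAD5 were exposed to compound or DMSO vehicle for 16 hr at 37C, 5% CO2. Amplite was added, and after 30 min at room temperature luciferase activity was read as a marker of ATAD5 induction.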

Measured: Potency

C=C(C)[C@@H]1CC=C(C=O)CC1
not listed: [9] | [10]
inactive: all other assays above

CCCCCCI
not listed: [10]
inactive: all other assays above

ClCC(Cl)(Cl)Cl
not listed: [6] | [7] | [10]
inactive: all other assays above

COc1cccc2c1cc([N+](=O)[O-])c1c(C(=O)O)cc3c(c12)OCO3
active: [1] 2.43 µM | [9] 48.6 µM
not listed: [2] | [3]
inactive: all other assays above

CNNC
not listed: [4] | [9] | [10]
inactive: all other assays above

CC(C=O)Cc1ccc2c(c1)OCO2 (stereo not drawn)
not listed: [2] | [4] | [9]
inactive: all other assays above

CC(C)(C)NCC(O)c1cc(Cl)c(N)c(Cl)c1 (stereo not drawn)
active: [1] 1.33 µM
not listed: [9] | [10]
inactive: all other assays above

O=NN1CCN(N=O)CC1
not listed: [2] | [9] | [10]
inactive: all other assays above

COc1cc2c(cc1OC)[C@@]13CCN4CC5=CCO[C@H]6CC(=O)N2[C@H]1[C@H]6[C@H]5C[C@H]43
not listed: [9] | [10]
inactive: all other assays above

CCC(Cl)[N+](=O)[O-] (stereo not drawn)
not listed: [6] | [10]
inactive: all other assays above

CCOP(=O)(OCC)OP(=O)(OCC)OCC
not listed: [1]
inactive: all other assays above

N#CCBr
not listed: [2] | [6] | [9]
inactive: all other assays above

CCCCOC(=O)c1ccccc1C(=O)O
inactive: [1] | [10] | [5] | [6] | [7] | [8]

N#CCNCC#N
not listed: [1]
inactive: all other assays above

O=[N+]([O-])c1ccc(CBr)cc1
not listed: [7] | [9] | [10]
inactive: all other assays above

CC(=O)CC(c1ccc(Cl)cc1)c1c(O)c2ccccc2oc1=O (stereo not drawn)
active: [9] 32.1 µM
not listed: [1]
inactive: all other assays above

Cc1cc(C)c(C(=O)P(=O)(C(=O)c2c(C)cc(C)cc2C)c2ccccc2)c(C)c1
not listed: [10]
inactive: all other assays above

Nc1cnn(-c2ccccc2)c(=O)c1Cl
not listed: [10]
inactive: all other assays above

CCCCCCBr
not listed: [2] | [10]
inactive: all other assays above

CN1CCN(C(=O)O[C@H]2c3nccnc3C(=O)N2c2ccc(Cl)cn2)CC1
inactive: [1] | [3] | [5] | [6] | [7] | [8]

NC1=NC(=O)C(c2ccccc2)O1 (stereo not drawn)
not listed: [1]
inactive: all other assays above

CC(C)NCC(O)c1ccc(N)c(C#N)c1 (stereo not drawn)
not listed: [10]
inactive: all other assays above

O=C(NCO)NCO
not listed: [2] | [4]
inactive: all other assays above

COc1cc(OC)nc(NC(=O)NS(=O)(=O)c2ncccc2OCC(F)(F)F)n1
not listed: [1] | [6]
inactive: all other assays above

CCCCOC(=O)c1ccccc1N
inactive: [10] | [2] | [3] | [4] | [5] | [8]

O=C(Oc1ccc(Br)cc1)N1CCN2CCC1CC2
not listed: [1] | [9]
inactive: all other assays above

CC(CC(C#N)(c1ccccc1)c1ccccc1)N(C)C (stereo not drawn)
not listed: [1] | [9]
inactive: all other assays above

CC1(C)C(=O)NC(=O)NC1=O
not listed: [1] | [6]
inactive: all other assays above

COC(C)(C)C
not listed: [1] | [4]
inactive: all other assays above

O=C(O)c1cccc(Cl)c1
not listed: [1] | [9]
inactive: all other assays above

CC(CCc1ccccc1)NC(C)C(O)c1ccc(O)cc1 (stereo not drawn)
not listed: [1] | [9]
inactive: all other assays above

CN1CCC(O)(c2ccc(F)cc2)C(C(=O)c2ccc(F)cc2)C1 (stereo not drawn)
not listed: [1] | [7] | [9]
inactive: all other assays above

CCOP(=S)(OCC)Oc1ncn(-c2ccccc2)n1
active: [9] 6.86 µM
not listed: [1] | [4]
inactive: all other assays above

N#CC(O)c1ccccc1 (stereo not drawn)
not listed: [1] | [4]
inactive: all other assays above

COC(=O)c1ccccc1S(=O)(=O)NC(=O)N(C)c1nc(C)nc(OC)n1
not listed: [1] | [9]
inactive: all other assays above

CC1(C(=O)Nc2ccc(O)c(Cl)c2Cl)CCCCC1
active: [9] 7.7 µM
not listed: [1] | [4]
inactive: all other assays above

Fc1ccc(C2(Cn3cncn3)OC2c2ccccc2Cl)cc1 (stereo not drawn)
not listed: [1] | [7] | [9]
inactive: all other assays above

O=C1CN=C(c2ccccc2)c2cc([N+](=O)[O-])ccc2N1
not listed: [1] | [7]
inactive: all other assays above
